This is an account of results in PubChem BioAssay (NCATS).

The target in assay [1] is Glucocorticoid receptor (Homo sapiens) (UniProt P04150). Kind of assay: GR-GFP Redistribution (AID 450;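 active = compounds whose dose series gives a full or clear partial fitted curve of increased nuclear translocation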; also: potency is read from the fitted curve at half-maximal effect). To be noted: U2OS GR-GFP nuclear translocation, laser cytometry, 2 h.
The target is the same in assay [2]. Kind of assay: GR-EFC Redistribution (AID 451; calls by dose curve; also: potency is read from the fitted curve at half-maximal effect). Particulars: CHO-K1 GR-EFC translocation, beta-gal luminescence, 2 h. In a few lines:
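Translocation of GR-ED fusion to nuclear EA restores b-gal, read by luminescence after 1 h room-temperature detection. Engineered CHO-K1 biosensor cells, 1,000/well, exposed 2 h at 37 C to titrations up to 46 uM final.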

The target in assay [3] is Mitogen-activated protein kinase 10 (Mus musculus) (UniProt Q61831). Briefly: JNK3 AlphaScreen Assay (AID 530; active = well fitted curve in either direction with a large enough effect, not every such curve was filed as active;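 also: kinase came from lysate of stimulated human HepG2 cells; signal reports phosphorylation of biotinylated GST-cJun 1-79 at Ser73 with 10 µM ATP; series mostly up to about 57 µM; % is scaled to controls: 0 for no effect and ±100 for the full control effect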). The method, boiled down:
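Room-temperature AlphaScreen kinase assay; pre-activated HepG2 lysate as JNK3 source, biotin-GST-cJun(1-79) substrate, 10 uM ATP, compound 15 min preincubation.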
(Bead proximity is the source of the signal in Alpha formats.)

Assay [4] has as its target Cytochrome P450 3A4 (Homo sapiens) (UniProt P08684). Briefly: qHTS Assay for Activators of Cytochrome P450 3A4 (AID 885). Also: nearly all actives have a fitted effect of over 65% in size. In a few lines: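 Signal was normalized against complete inhibition by 57 uM ketoconazole. The reaction used 20nM CYP3A4 with 25uM Luciferin-PPXE, 10-min compound preincubation and a 60-min NADPH-supported step at RT.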
In general terms: qHTS replaces the single test concentration by a dilution series.

Assay [5] concerns the target DNA dC->dU-editing enzyme APOBEC-3G (Homo sapiens) (UniProt Q9HC16). Briefly: qHTS for inhibitors of Vif-A3G interactions: Validation (AID 588379). Also: 0% is about no effect. The method, boiled down:
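HeLa cells stably expressing Vif and A3G-eYFP, 700 cells/well, incubated overnight at 37 deg C, then exposed to compound overnight at 37 deg C. Inhibition of Vif-mediated degradation read as increased yellow fluorescence (Ex 488/Em 500-530) by laser-scanning cytometry.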

Assay [6] addresses Furin (Homo sapiens) (UniProt P09958). Briefly: Furin counterscreen qHTS for Zika virus inhibitors (AID 1347149). Also: nearly all actives have a fitted effect of over 70% in size. Also: potency is read from the fitted curve at half-maximal effect.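 As to activity change, negative = inhibition: purified recombinant full-length human furin enzyme at 5 nM; fluorescence gain from furin cutting a BOC-RVRR-AMC peptide substrate over 15 min; top concentration of the series differs between compounds; plate controls were no-inhibitor control for no effect and no-enzyme control for full effect.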 In a few lines: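 Fluorogenic cleavage of BOC-RVRR-AMC (2 microM final, Km ~15 µM) was monitored (ex 340, em 450 nm) at 37C after 15 min RT preincubation of 5 nM furin with compounds in HEPES pH 7.0 buffer with CaCl2 and Triton X-100. Percent inhibition was fitted to a 4-parameter Hill curve.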
(In general: Counterscreens check selectivity or assay interference.)

Assay [7] has as its system Zika virus NS2B-NS3 protease (linked construct). Briefly: Confirmatory screen NINDS AMC qHTS for Zika virus inhibitors (AID 1347152). Also: potency is read from the fitted curve at half-maximal effect; nearly all actives have a fitted effect of over 70% in size. In a few lines: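 Enzyme (1 nM, linked construct) was preincubated with compound for 15 minutes at room temperature in 10 mM Tris-HCl pH 8.0 with 0.01% Tween 20. Bz-Nle-Lys-Arg-Arg-AMC was then added to 10 microM, and AMC fluorescence was recorded immediately and after 15 minutes.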

Assay [8] deals with Zika virus NS2B-NS3 protease. Briefly: Primary screen GU AMC qHTS for Zika virus inhibitors (AID 1347154). Also: potency is read from the fitted curve at half-maximal effect; nearly all actives have a fitted effect of over 70% in size. In a few lines:
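Fluorogenic AMC-substrate cleavage by noncovalent NS2B-NS3 protease complex (25 nM, pH 8.0 Tris buffer with Tween 20) followed for 15 minutes at room temperature (~20% conversion). Percent inhibition from ex340/em450 signal change, fitted by 4-parameter Hill equation.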

A short description of assay [9]: Confirmatory screen NINDS Rhodamine qHTS for Zika virus inhibitors (AID 1347161). Also: nearly all actives have a fitted effect of over 60% in size. Also: potency is read from the fitted curve at half-maximal effect.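 As to activity change, negative = inhibition: purified Zika NS2B-NS3 protease with linked NS2B cofactor domain and Rhodamine110 peptide substrate; series mostly up to about 110 µM; plate controls were no-inhibitor control for no effect and no-enzyme control for full effect.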 In a few lines:
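Each compound, titrated, sat 15 min with 25 nM linked protease before 1.5 microM Rhodamine110 substrate went in. Fluorescence gain over the next 15 min, in pH 8.0 Tris with Tween 20, gave Hill-fitted curves.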

Assay [10] is described as follows: Vero cells viability qHTS for Zika virus inhibitors (AID 1347167). Also: % is scaled to controls: 0 for no effect and ±100 for the full control effect. The method, boiled down: (§1)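 Compounds were tested in concentration series on cells grown in DMEM containing 4% FBS. After 24 to 48 hours, cellular ATP was measured by luminescence with CellTiter Glo.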
Assay [11] can be described thus: HepG2 cells viability qHTS for Zika virus inhibitors (AID 1347168). Also: % is scaled to controls: 0 for no effect and ±100 for the full control effect. The method, boiled down: as §1
In assay [12] the target is Rap guanine nucleotide exchange factor 3 (Homo sapiens) (UniProt O95398). Briefly: Confirmatory qHTS for antagonist of cAMP-regulated guanine nucleotide exchange factor 3 (EPAC1) (AID 1645880).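 Also: plate controls were DMSO only for no effect and full effect of the ATA control for full effect; nearly all actives have a fitted effect of over 55% in size.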 The method, boiled down:
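Nucleotide exchange uses 100 nM EPAC1, 250 nM RAP1B-BODIPY-GDP and 50 uM GDP, with compounds in a concentration-titration series. After 5 min at room temperature, fluorescence (480 nm ex/540 nm em) is read every 5 min for 30 min. Data are normalized to control ATA and DMSO.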

Assay [13] has the same target. Kind of assay: Confirmatory qHTS for agonist of cAMP-regulated guanine nucleotide exchange factor 3 (EPAC1) (AID 1645881).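 Also: EPAC1 catalysed release of BODIPY-GDP from Rap1B seen as fluorescence loss; 100% = effect of cAMP agonist control; nearly all actives have a fitted effect of over 75% in size.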
Assay [14] concerns the target Rap guanine nucleotide exchange factor 4 (Homo sapiens) (UniProt Q8WZA2). Kind of assay: Confirmatory qHTS for antagonist of cAMP-regulated guanine nucleotide exchange factor 4 (EPAC2) (AID 1645885). Also: % is scaled to controls: 0 for no effect and ±100 for the full control effect; nearly all actives have a fitted effect of over 25% in size.
Assay [15] can be described thus: Confirmatory screen GU Rhodamine qHTS for Zika virus inhibitors qHTS (AID 1347157). Also: nearly all actives have a fitted effect of over 70% in size. Also: potency is read from the fitted curve at half-maximal effect.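 As to activity change, negative = inhibition: plate controls were no-inhibitor wells for no effect and no-enzyme wells for full effect.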 In a few lines: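 A qHTS format was used, with compound concentrations ranging up to 114 microM. Each compound was preincubated with 25 nM NS2B-NS3 protease, and the substrate was then added at 1.5 microM. Curves were fitted with a 4-parameter Hill model.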
The nature of assay [16]: ZIKV-mCherry secondary qHTS for Zika virus inhibitors (AID 1347158). Also: potency is read from the fitted curve at half-maximal effect. As to activity change, negative = inhibition: top concentration of the series differs between compounds. The method, boiled down: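 Vero cells, 5,000/well, plated overnight at 37 °C, then compound added and infected with recombinant ZIKV-mCherry at MOI 1 for 48-72 h. PFA-fixed, Hoechst nuclear stain, high-content imaging; cells with mCherry intensity above 450 RFU scored infected, reported as percent infection.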

The test system of assay [17] is Zika virus NS2B-NS3 protease (linked). Kind of assay: 384 well plate NINDS AMC confirmatory qHTS for Zika virus inhibitors (AID 1347163). Also: nearly all actives have a fitted effect of over 50% in size. Also: potency is read from the fitted curve at half-maximal effect.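 As to activity change, negative = inhibition: linked protease at 5 30 or 60 nM final depending on run; fluorescence of AMC released from Ac-VKTGKR-AMC peptide cleaved by the protease; top concentration of the series differs between compounds; 0% = no-inhibitor control and -100% = no-enzyme control.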 The method, boiled down:
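Linked protease 5/30/60 nM final; cpds up to 1 mM final, ~15 min preinc. Substrate Ac-VKTGKR-AMC 30 microM final. RT, dark, 25 min; FI ex 355/em 460; normalized to no-enzyme/no-inhibitor ctrls.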

Assay [18] has as its system Zika virus NS2B-NS3 protease (linked construct). Briefly: 384 well plate NINDS Rhodamine confirmatory qHTS for Zika virus inhibitors (AID 1347164).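 Also: fluorescence from protease cleavage of Ac-LKRR-rhodamine 110 substrate; potency is read from the fitted curve at half-maximal effect; nearly all actives have a fitted effect of over 65% in size.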 The method, boiled down:
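Enzyme (final 5/30/60 nM) + cpd (DMSO), ~15 min; add Ac-LKRR-Rd 10 microM final; 25 min RT, dark; FI ex 485/em 538; normalized to no-enzyme, no-inhibitor ctrls; aprotinin intraplate ctrl.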

The nature of assay [19]: Tertiary RLuc qRT-PCR qHTS assay for Zika virus inhibitors (AID 1347169). Also: top concentration of the series differs between compounds; % is scaled to controls: 0 for no effect and ±100 for the full control effect; nearly all actives have a fitted effect of over 55% in size. In a few lines:
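Vero, 1,000 cells/well, o/n 37 C; cpd pinned in DMSO; ZIKV-RLuc Cambodian, MOI 1-2, 48-72 h 37 C; live-cell RLuc substrate, lum read at 1-1.5 h.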

The subject of assay [20] is Zika virus NS2B-NS3 protease (unlinked complex). Briefly: Confirmatory screen GU AMC qHTS for Zika virus inhibitors (AID 1347153). Also: nearly all actives have a fitted effect of over 70% in size.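 As to activity, negative = inhibition: percent inhibition with 0% = no inhibitor control and 100% = no enzyme control.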 The method, boiled down: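 Compounds were preincubated 15 min at room temperature with 25 nM noncovalent NS2B-NS3 protease at pH 8.0; AMC substrate added at 10 microM and 15-min fluorescence gain (340/450 nm) converted to percent inhibition, fitted 4-parameter.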

Molecules are shown by their SMILES. A number with no mark means an inactive call. Results filed as inconclusive are left out. The source made the active and inactive calls. Unless noted, calls follow the shape of the dose curve; as a rule, active = well fitted curve in the direction sought with a large enough effect; inconclusive = small, poorly fitted or top-dose-only effect, or another doubt; inactive = no such curve, though single readings can be large; an effect the other way counts as inactive or inconclusive. Bounds are passed on as bounds.

Furin (Homo sapiens), sequence (P09958 whole entry, looked up): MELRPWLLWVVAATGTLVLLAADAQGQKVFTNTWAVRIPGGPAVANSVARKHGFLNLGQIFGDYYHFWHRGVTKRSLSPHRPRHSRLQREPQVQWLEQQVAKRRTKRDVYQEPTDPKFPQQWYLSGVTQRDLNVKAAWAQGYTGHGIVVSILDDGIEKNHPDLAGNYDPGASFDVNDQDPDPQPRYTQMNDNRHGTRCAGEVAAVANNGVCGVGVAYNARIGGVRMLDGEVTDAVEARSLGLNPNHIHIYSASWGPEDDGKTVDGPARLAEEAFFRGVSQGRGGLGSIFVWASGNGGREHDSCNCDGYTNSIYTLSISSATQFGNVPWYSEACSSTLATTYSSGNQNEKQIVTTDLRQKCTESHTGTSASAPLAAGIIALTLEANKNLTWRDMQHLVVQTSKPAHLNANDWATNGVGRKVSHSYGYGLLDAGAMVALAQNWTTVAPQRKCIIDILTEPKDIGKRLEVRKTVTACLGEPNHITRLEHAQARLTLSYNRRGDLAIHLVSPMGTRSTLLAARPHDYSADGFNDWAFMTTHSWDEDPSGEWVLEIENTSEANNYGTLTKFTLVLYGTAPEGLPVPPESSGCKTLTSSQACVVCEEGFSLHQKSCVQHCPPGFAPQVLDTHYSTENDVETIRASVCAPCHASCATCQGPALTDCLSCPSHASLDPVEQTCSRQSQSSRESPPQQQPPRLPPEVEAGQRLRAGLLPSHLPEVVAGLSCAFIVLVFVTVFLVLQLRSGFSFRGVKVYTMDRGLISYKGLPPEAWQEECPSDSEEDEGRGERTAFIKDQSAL
Rap guanine nucleotide exchange factor 3 (Homo sapiens), sequence (O95398 whole entry, looked up): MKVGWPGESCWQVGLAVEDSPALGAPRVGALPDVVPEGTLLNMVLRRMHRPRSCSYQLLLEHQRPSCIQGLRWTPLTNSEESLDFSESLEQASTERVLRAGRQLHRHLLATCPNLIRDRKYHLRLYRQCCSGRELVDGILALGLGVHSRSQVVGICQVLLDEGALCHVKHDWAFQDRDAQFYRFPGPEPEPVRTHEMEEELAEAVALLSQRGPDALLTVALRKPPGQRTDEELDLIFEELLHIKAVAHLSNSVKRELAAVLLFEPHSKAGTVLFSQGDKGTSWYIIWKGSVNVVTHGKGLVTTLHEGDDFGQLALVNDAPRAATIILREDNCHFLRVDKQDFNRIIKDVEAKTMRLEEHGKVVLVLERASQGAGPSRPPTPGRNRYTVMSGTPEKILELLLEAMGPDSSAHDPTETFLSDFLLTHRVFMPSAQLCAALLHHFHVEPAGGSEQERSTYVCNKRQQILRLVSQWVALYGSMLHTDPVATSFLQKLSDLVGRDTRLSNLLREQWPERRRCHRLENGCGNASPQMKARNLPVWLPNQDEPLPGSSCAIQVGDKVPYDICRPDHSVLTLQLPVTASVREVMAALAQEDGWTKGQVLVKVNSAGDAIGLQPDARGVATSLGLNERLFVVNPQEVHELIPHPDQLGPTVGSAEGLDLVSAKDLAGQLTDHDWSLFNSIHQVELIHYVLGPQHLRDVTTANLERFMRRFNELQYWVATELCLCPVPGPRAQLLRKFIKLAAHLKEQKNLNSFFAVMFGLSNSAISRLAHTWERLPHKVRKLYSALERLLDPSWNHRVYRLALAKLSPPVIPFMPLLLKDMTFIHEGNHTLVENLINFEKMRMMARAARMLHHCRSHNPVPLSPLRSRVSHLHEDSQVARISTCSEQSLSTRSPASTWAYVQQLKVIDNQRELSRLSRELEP
Glucocorticoid receptor (Homo sapiens), sequence (P04150 whole entry, looked up): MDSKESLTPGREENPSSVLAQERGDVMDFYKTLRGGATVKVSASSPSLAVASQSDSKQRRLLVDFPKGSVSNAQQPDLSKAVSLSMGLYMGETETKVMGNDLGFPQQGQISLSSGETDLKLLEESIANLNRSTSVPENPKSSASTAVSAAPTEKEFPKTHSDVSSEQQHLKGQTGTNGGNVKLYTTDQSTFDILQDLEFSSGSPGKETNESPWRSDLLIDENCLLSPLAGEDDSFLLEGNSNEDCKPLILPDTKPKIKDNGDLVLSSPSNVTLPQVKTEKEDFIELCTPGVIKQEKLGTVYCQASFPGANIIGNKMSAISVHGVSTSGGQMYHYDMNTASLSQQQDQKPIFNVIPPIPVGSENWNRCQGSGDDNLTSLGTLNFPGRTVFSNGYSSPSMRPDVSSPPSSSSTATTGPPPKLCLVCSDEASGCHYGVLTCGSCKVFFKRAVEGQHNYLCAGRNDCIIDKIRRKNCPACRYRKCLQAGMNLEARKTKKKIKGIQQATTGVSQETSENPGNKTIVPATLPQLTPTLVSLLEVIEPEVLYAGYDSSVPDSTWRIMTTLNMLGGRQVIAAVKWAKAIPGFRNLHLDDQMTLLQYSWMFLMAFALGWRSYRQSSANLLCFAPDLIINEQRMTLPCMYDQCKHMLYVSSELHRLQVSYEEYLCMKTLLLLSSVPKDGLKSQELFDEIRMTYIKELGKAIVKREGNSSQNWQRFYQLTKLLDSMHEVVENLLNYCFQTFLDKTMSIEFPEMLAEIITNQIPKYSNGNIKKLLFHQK
Rap guanine nucleotide exchange factor 4 (Homo sapiens), sequence (Q8WZA2 whole entry, looked up): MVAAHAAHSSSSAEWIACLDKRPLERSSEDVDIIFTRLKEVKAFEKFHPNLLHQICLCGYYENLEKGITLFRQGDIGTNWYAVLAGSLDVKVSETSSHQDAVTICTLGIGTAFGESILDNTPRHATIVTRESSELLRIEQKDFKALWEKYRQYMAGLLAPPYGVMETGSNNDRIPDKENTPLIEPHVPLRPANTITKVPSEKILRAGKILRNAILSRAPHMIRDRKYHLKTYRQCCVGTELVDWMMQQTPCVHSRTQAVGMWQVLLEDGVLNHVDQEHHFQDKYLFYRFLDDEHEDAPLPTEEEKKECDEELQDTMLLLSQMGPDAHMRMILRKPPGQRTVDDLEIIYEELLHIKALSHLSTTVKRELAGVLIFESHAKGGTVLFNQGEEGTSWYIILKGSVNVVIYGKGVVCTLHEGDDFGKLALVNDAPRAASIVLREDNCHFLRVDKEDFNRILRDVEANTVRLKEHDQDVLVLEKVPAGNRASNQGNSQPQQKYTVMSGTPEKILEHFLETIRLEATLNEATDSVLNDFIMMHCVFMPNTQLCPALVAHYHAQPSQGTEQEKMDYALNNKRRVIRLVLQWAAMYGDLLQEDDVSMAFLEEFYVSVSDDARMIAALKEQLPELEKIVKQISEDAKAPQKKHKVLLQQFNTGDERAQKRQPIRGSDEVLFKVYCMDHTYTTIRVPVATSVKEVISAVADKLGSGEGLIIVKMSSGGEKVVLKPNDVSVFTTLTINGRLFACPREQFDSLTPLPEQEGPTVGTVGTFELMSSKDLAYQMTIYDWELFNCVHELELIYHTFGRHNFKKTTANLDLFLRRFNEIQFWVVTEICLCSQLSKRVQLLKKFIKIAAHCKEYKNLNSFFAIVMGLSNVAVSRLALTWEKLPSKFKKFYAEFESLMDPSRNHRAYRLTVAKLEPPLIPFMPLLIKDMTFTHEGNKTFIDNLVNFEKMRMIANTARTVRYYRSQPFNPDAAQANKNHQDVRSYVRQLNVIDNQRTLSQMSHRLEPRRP
Cytochrome P450 3A4 (Homo sapiens), sequence (P08684 whole entry, looked up): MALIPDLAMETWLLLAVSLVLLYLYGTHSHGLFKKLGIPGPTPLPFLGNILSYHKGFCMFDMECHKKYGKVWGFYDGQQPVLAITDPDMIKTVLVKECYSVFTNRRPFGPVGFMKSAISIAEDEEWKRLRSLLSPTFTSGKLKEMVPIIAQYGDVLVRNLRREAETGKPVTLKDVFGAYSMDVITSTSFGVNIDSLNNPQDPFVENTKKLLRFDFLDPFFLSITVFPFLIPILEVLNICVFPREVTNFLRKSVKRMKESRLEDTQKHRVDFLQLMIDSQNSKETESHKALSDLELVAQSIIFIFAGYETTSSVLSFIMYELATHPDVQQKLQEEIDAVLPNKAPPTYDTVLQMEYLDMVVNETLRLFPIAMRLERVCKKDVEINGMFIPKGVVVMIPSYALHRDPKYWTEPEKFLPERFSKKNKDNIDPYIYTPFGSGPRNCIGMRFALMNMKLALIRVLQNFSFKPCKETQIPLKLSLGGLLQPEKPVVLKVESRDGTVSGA
DNA dC->dU-editing enzyme APOBEC-3G (Homo sapiens), sequence (Q9HC16 whole entry, looked up): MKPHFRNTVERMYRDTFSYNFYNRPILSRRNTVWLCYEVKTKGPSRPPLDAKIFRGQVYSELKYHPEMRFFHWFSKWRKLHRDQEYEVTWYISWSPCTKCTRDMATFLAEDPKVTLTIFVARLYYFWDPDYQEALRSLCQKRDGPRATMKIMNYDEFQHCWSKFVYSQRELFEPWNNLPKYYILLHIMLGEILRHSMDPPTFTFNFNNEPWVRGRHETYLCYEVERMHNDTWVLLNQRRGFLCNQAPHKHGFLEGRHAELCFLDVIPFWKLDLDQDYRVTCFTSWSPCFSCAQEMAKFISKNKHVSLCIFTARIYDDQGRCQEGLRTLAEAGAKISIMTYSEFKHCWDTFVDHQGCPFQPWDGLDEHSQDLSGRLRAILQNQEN

With `COc1ccc(-c2nc(C(=O)N3CCN(C)CC3)sc2-c2ccc(OC)cc2)cc1`, the Potency is > 46 µM in assay [1]; > 46 µM in assay [2]; 13.5 µM (active) in [6]; 24.1 µM (active) in assay [7]; 26.7 µM (active) in assay [8]. For the same molecule, the Potency result in assay [3], in assay [4], in [5], in assay [9], in [10] and in [11] was “inactive” throughout. Moreover, the Potency entry in [12] and in assay [14] was “inactive” in each case. For the same molecule, the molecule was classed as inactive in [13].
For `O=C(O)c1ccc2c(ccc3nn(-c4ccc(/C=C/c5ccc(-n6nc7ccc8cc(C(=O)O)ccc8c7n6)cc5[S+](=O)([O-])[O-])c([S+](=O)([O-])[O-])c4)nc32)c1`, the Potency result in [6], in assay [17] and in assay [19] was “inactive” in each case. The Potency is 2.82 µM (active) in assay [15], 4.47 µM (active) in assay [16], 6.31 µM (active) in [9] and 12.6 µM (active) in [18].
Regarding `Cc1ccc(C(=O)Nc2ccc(C(=O)OCc3cc(=O)n4nc(C5CC5)sc4n3)cc2)cc1`, the Potency result in [6] and in assay [15] was “inactive” each time.
For the molecule `Nc1cc(N)c(N=Nc2ccc(S(=O)(=O)Nc3nccs3)cc2)cc1N=Nc1ccc(S(=O)(=O)Nc2nccs2)cc1`, the Potency in [6] is 39.8 µM (active); in [7], 12.6 µM (active); in [17], 63.1 µM (active); in [18] it was 20 µM (active). Also, in [19], the Potency entry is “inactive”.
Turning to `O=C(COC(=O)c1cccc(NC(=O)c2ccc(Br)cc2)c1)c1ccc(Br)cc1`, the Potency result in [6] and in assay [15] was “inactive” throughout.
With `O=C(COc1ccc(F)cc1)Nc1ccc(C(=O)OCc2cc(=O)n3nc(C4CC4)sc3n2)cc1`, the Potency entry in assay [6] and in assay [15] was “inactive” throughout.
As for `O=C(O)c1ccc(C2Nc3ccccc3-c3nnc(SCc4ccc(Cl)cc4)nc3O2)cc1` (stereo not given), the Potency entry in assay [6], in [16] and in [19] was “inactive” throughout. For the same molecule, the Potency was 20 µM (active) in assay [15], 15.8 µM (active) in assay [9], 316 µM (active) in assay [17] and 89.1 µM (active) in [18].
Take `Cc1ccc(C(=O)Nc2ccc(C(=O)OCc3cc(=O)n4c5c(sc4n3)CCCC5)cc2)cc1`: the Potency in assay [6] is 41.8 µM (active). Further, the Potency entry in assay [15] was “inactive”.
With `Cc1oc2c(cc(NS(=O)(=O)c3ccc(Cl)cc3)c3ccccc32)c1C(=O)OCc1ccccc1`, the Potency result in assay [6] and in assay [16] was “inactive” in each case. In addition, the Potency in assay [15] is 28.2 µM (active); in assay [9], 39.8 µM (active).
In the case of `COc1ccc(-c2nc3cc(F)ccc3s2)cc1OC`, the Potency in [6] is 3.43 µM (active). In [20], the activity, negative = inhibition is -4.14% [at 5.51 µM]. In addition, in assay [9], the activity change, negative = inhibition was -16.8% [at 12.7 µM]. Further, the figures for the activity change, negative = cytotoxicity in [10] and in [11] were -2.06% [at 4.93 µM] and 0.919% [at 4.93 µM], respectively. Further, in assay [19], the Potency entry is “inactive”.
For `O=C(O)COc1ccc(-c2nccc3c2C(=O)N(Cc2ccccc2)CC(COc2cccc(C(F)(F)F)c2)O3)cc1` (stereo not given), the Potency entry in assay [6] is “inactive”. Further, the Potency in assay [7] was 55.5 µM (active); in [20], 44.1 µM (active); in [18] it was 35.5 µM (active).
`O=C(O)COc1ccc(-c2nccc3c2C(=O)N(Cc2cccc(C(F)(F)F)c2)CC(CNC(=O)c2cccc(Cl)c2)O3)cc1` (stereo not given): the Potency result in assay [6], in assay [17] and in [19] was “inactive” in each case. Also, the Potency is 49.4 µM (active) in [20] and 22.4 µM (active) in assay [18].
